Data published in PubChem BioAssay (NCATS).
Results filed as inconclusive are left out. The source made the active and inactive calls. Calls follow the shape of the dose curve; as a rule, active = well fitted curve in the direction sought with a large enough effect; inconclusive = small, poorly fitted or top-dose-only effect, or another doubt; inactive = no such curve, though single readings can be large; an effect the other way counts as inactive or inconclusive.

Tests used:
[1] = Quantitative High-Throughput drug screen in 47 multiple myeloma cell lines against the NCATS MIPE library collection: L363_DSMZ cell viability assay (AID 1918984); details: L363 myeloma viability, CellTiter-Glo ATP luminescence, 48 h; viability (% of control): at 45.8 µM (top of the series); also: nearly all actives have a fitted effect of over 40% in size; also: potency is read from the fitted curve at half-maximal effect
Summary of the method: (§1)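 Plated at 500 cells per well, myeloma lines received MIPE 4.0 compounds by pin tool. Following 48 h culture at 37 °C, CellTiter-Glo luminescence gave viability relative to DMSO and media-only controls.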

[2] = Quantitative High-Throughput drug screen in 47 multiple myeloma cell lines against the NCATS MIPE library collection: OCIMY5_PLB cell viability assay (AID 1918988); also: nearly all actives have a fitted effect of over 65% in size; also: potency is read from the fitted curve at half-maximal effect
Summary of the method: as §1

[3] = Quantitative High-Throughput drug screen in 47 multiple myeloma cell lines against the NCATS MIPE library collection: OPM1_PLB cell viability assay (AID 1918989); also: nearly all actives have a fitted effect of over 40% in size; also: potency is read from the fitted curve at half-maximal effect
Summary of the method: as §1

[4] = Quantitative High-Throughput drug screen in 47 multiple myeloma cell lines against the NCATS MIPE library collection: U266_ATCC cell viability assay (AID 1919864); also: nearly all actives have a fitted effect of over 35% in size; also: potency is read from the fitted curve at half-maximal effect
Summary of the method: as §1

[5] = Quantitative High-Throughput drug screen in 47 multiple myeloma cell lines against the NCATS MIPE library collection: XG6_PLB cell viability assay (AID 1919865); also: nearly all actives have a fitted effect of over 40% in size; also: potency is read from the fitted curve at half-maximal effect
Summary of the method: as §1

[6] = Quantitative High-Throughput drug screen in 47 multiple myeloma cell lines against the NCATS MIPE library collection: PE2_PLB cell viability assay (AID 1919869); also: nearly all actives have a fitted effect of over 35% in size; also: potency is read from the fitted curve at half-maximal effect
Summary of the method: as §1

[7] = Quantitative High-Throughput drug screen in 47 multiple myeloma cell lines against the NCATS MIPE library collection: PCM6_Riken cell viability assay (AID 1919870); also: nearly all actives have a fitted effect of over 30% in size; also: potency is read from the fitted curve at half-maximal effect
Summary of the method: as §1

[8] = Quantitative High-Throughput drug screen in 47 multiple myeloma cell lines against the NCATS MIPE library collection: OPM2_DSMZ cell viability assay (AID 1919872); also: nearly all actives have a fitted effect of over 30% in size; also: potency is read from the fitted curve at half-maximal effect
Summary of the method: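 We plated 500 myeloma cells per well, pinned in MIPE 4.0 compounds, and incubated for 48 hours at 37C. ATP was then quantified with CellTiter-Glo, with DMSO and media-only wells defining 100% and 0%.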

[9] = Quantitative High-Throughput drug screen in 47 multiple myeloma cell lines against the NCATS MIPE library collection: KMS11_JCRBsus cell viability assay (AID 1919873); also: nearly all actives have a fitted effect of over 50% in size; also: potency is read from the fitted curve at half-maximal effect
Summary of the method: as §1

[10] = Quantitative High-Throughput drug screen in 47 multiple myeloma cell lines against the NCATS MIPE library collection: KMS28BM_JCRB cell viability assay (AID 1919874); also: nearly all actives have a fitted effect of over 35% in size; also: potency is read from the fitted curve at half-maximal effect
Summary of the method: as §1

[11] = Quantitative High-Throughput drug screen in 47 multiple myeloma cell lines against the NCATS MIPE library collection: UTMC2_PLB cell viability assay (AID 1919868); details: CellTiter-Glo ATP luminescence, 48 h; viability (% of DMSO control): at 45.8 µM (top of the series); also: nearly all actives have a fitted effect of over 55% in size; also: potency is read from the fitted curve at half-maximal effect
Summary of the method: as §1

[12] = Quantitative High-Throughput drug screen in 47 multiple myeloma cell lines against the NCATS MIPE library collection: RPMI8226_ATCC cell viability assay (AID 1919871); also: nearly all actives have a fitted effect of over 30% in size; also: potency is read from the fitted curve at half-maximal effect
Summary of the method: as §1

[13] = Quantitative High-Throughput drug screen in 47 multiple myeloma cell lines against the NCATS MIPE library collection: XG1_PLB cell viability assay (AID 1919866); also: nearly all actives have a fitted effect of over 35% in size; also: potency is read from the fitted curve at half-maximal effect
Summary of the method: as §1

[14] = Quantitative High-Throughput drug screen in 47 multiple myeloma cell lines against the NCATS MIPE library collection: VP6_DJ cell viability assay (AID 1919867); also: nearly all actives have a fitted effect of over 40% in size; also: potency is read from the fitted curve at half-maximal effect
Summary of the method: as §1

[15] = Quantitative High-Throughput drug screen in 47 multiple myeloma cell lines against the NCATS MIPE library collection: SKMM1_PLB cell viability assay (AID 1919863); details: SKMM1 myeloma viability, CellTiter-Glo ATP, 48 h; viability: stronger effect = lower value; also: nearly all actives have a fitted effect of over 35% in size; also: potency is read from the fitted curve at half-maximal effect
Summary of the method: as §1

[16] = Quantitative High-Throughput drug screen in 47 multiple myeloma cell lines against the NCATS MIPE library collection: KMS34_JCRB cell viability assay (AID 1918985)
Summary of the method: as §1

[17] = Quantitative High-Throughput drug screen in 47 multiple myeloma cell lines against the NCATS MIPE library collection: OCIMY7_PLB cell viability assay (AID 1918987); details: OCI-MY7 myeloma viability, CellTiter-Glo ATP, 48 h; viability (% of DMSO): at 45.8 µM (top of the series); also: potency is read from the fitted curve at half-maximal effect; nearly all actives have a fitted effect of over 65% in size
Summary of the method: as §1

[18] = target: Cytochrome P450 3A4 (Homo sapiens) (UniProt P08684); assay: qHTS for inhibitors of CYP3A4 against the NCATS DSHEA and TCM libraries (AID 1919971);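 also: % is scaled to controls: 0 for no effect and ±100 for the full control effect; inhibition lowers luminescence from luciferin made by CYP3A4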
Sequence of Cytochrome P450 3A4 (Homo sapiens) (P08684 whole entry, looked up): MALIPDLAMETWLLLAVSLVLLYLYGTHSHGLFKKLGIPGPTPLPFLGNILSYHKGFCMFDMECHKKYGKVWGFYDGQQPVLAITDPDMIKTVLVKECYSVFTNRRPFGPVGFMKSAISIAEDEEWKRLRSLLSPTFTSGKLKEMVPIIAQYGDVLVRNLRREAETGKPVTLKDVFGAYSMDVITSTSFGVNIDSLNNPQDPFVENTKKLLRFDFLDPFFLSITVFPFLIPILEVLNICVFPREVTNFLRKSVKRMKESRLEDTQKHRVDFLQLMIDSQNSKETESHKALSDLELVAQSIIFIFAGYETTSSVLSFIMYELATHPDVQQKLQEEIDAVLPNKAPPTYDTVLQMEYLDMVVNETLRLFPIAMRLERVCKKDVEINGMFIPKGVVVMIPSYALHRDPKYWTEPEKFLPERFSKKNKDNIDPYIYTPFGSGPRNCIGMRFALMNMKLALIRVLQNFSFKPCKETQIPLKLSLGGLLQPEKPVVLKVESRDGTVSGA
Summary of the method: (§2)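 Luminescent P450-Glo readout. Enzyme plus pro-luciferin substrate in manufacturer buffer (typically 100 mM KPO4); 15 min RT preincubation; 1x NADPH regenerating system, 30-45 min RT in the dark; detection reagent 30 min.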

[19] = target: Cytochrome P450 2D6 (Homo sapiens) (UniProt P10635); assay: qHTS for inhibitors of CYP2D6 against the NCATS DSHEA and TCM libraries (AID 1919972); also: % is scaled to controls: 0 for no effect and ±100 for the full control effect
Sequence of Cytochrome P450 2D6 (Homo sapiens) (P10635 whole entry, looked up): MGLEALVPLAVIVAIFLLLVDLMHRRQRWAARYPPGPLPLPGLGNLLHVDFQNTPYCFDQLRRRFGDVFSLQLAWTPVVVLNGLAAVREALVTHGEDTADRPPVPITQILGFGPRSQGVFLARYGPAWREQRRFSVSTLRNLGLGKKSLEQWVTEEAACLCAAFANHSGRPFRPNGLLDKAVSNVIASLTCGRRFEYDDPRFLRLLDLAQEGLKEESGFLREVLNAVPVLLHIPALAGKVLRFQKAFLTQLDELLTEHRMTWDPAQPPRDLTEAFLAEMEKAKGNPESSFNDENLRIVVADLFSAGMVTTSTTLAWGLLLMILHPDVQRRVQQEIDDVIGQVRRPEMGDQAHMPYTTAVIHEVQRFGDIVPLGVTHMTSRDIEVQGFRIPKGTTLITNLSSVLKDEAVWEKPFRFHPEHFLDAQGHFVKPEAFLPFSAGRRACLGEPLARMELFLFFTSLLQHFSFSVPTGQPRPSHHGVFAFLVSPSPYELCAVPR
Summary of the method: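 Steps: enzyme plus luciferin substrate dispensed; test substances pinned; 15 min RT; 1x NADPH regenerating solution added, 30–45 min RT protected from light; detection reagent, 30 min RT; luminescence measured. Minus-enzyme wells as background.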

[20] = target: Cytochrome P450 2C9 (Homo sapiens) (UniProt P11712); assay: qHTS for inhibitors of CYP2C9 against the NCATS DSHEA and TCM libraries (AID 1919973);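 also: luminogenic pro-luciferin CYP2C9 substrate turned into luciferin with NADPH regeneration; % is scaled to controls: 0 for no effect and ±100 for the full control effect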
Sequence of Cytochrome P450 2C9 (Homo sapiens) (P11712 whole entry, looked up): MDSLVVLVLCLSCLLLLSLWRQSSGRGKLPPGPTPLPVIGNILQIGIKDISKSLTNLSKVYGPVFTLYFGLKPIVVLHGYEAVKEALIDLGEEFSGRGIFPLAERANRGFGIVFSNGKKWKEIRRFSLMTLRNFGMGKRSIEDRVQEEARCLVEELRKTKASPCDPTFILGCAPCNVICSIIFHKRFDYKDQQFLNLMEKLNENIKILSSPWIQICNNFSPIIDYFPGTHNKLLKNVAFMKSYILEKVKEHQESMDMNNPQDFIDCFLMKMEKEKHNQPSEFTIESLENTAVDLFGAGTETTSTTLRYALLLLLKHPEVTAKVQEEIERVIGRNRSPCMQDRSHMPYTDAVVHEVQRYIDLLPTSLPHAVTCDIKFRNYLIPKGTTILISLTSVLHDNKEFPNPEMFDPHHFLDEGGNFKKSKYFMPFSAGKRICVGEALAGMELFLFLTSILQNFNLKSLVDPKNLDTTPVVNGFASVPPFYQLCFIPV
Summary of the method: as §2

CC(C)[C@H](O)C(=O)N[C@@H](C)C(=O)N[C@@H]1C(=O)N(C)CCc2ccccc21
active: Potency [5] 26.4 µM | Potency [7] 26.4 µM | Potency [9] 0.332 µM
inactive: Potency [1] | Potency [2] | Potency [3] | Potency [4] | Potency [6] | Potency [8] | Potency [10]

O=C1CN2Cc3c(ccc(Cl)c3Cl)N=C2N1
active: Potency [2] 23.5 µM | Potency [3] 13.2 µM | Potency [6] 20.9 µM | Potency [12] 18.7 µM
inactive: Potency [1] | Potency [11]

CCCC1OC2C[C@@H]3[C@H]4CCC5=CC(=O)C=C[C@]5(C)[C@H]4C(O)C[C@]3(C)[C@]2(C(=O)CO)O1 (some centres undefined)
inactive: Potency [5] | Potency [13] | Potency [6]
active: Potency [1] 0.0662 µM | Potency [2] 0.0372 µM | Potency [4] 16.6 µM | Potency [9] 0.0015 µM

Cc1ccc(NC(=O)Nc2cc(C(F)(F)F)ccc2F)cc1Nc1ccc2c(c1)NC(=O)C2=Cc1ccc[nH]1
active: Potency [1] 7.43 µM | Potency [2] 23.5 µM | Potency [3] 4.69 µM | Potency [5] 5.26 µM | Potency [13] 6.62 µM | Potency [11] 8.33 µM | Potency [6] 4.18 µM

N#CC(c1ccnc(NCCc2cccnc2)n1)c1nc2ccccc2s1 (centres undefined)
active: Potency [1] 4.69 µM | Potency [2] 13.2 µM | Potency [3] 14.8 µM | Potency [5] 5.9 µM | Potency [13] 10.5 µM | Potency [14] 10.5 µM | Potency [11] 16.6 µM | Potency [6] 5.26 µM | Potency [7] 5.9 µM | Potency [8] 26.4 µM | Potency [9] 11.8 µM | Potency [10] 26.4 µM

O=C(O)C1=NC(C(=O)O)CC(C=CN2c3cc(O)c(OC4OC(CO)C(O)C(O)C4O)cc3CC2C(=O)O)=C1 (centres undefined)
inactive: Potency [1] | Potency [3] | viability [15] 117% | Potency [13] | Potency [6] | Potency [12] | Potency [9]

Cc1cn([C@@H]2C[C@@H](O)[C@H](CO)O2)c(=O)[nH]c1=O
inactive: Potency [1] | Potency [2] | viability [15] 137% | Potency [5] | Potency [13] | Potency [14] | Potency [11] | Potency [6] | Potency [7] | Potency [12] | Potency [8] | Potency [9] | Potency [10]

Cc1ccc(S(=O)(=O)Nc2nc3ccccc3nc2Nc2ccc3nsnc3c2)cc1
active: Potency [1] 0.204 µM | Potency [3] 1.15 µM | Potency [15] 7.24 µM | Potency [5] 0.0724 µM | Potency [13] 0.575 µM | Potency [14] 0.645 µM | Potency [11] 1.02 µM | Potency [9] 11.5 µM

O=C(c1ccc(C(=O)N2CCC(N3CCCC3)CC2)c(Nc2ccccc2)c1)N1CCC(N2CCCC2)CC1
inactive: Potency [1] | Potency [3] | Potency [4] | Potency [5] | Potency [13] | Potency [11] | Potency [6] | Potency [12]
active: Potency [15] 6.62 µM

CCCCCCOC(=O)N=C(N)c1ccc(NCc2nc3cc(C(=O)N(CCC(=O)OCC)c4ccccn4)ccc3n2C)cc1
active: Potency [1] 13.2 µM | Potency [2] 20.9 µM | Potency [5] 11.8 µM | Potency [6] 13.2 µM | Potency [7] 20.9 µM | Potency [12] 18.7 µM | Potency [9] 18.7 µM | Potency [10] 23.5 µM

CO[C@@H]1C(N(C)C(=O)c2ccccc2)C[C@H]2O[C@]1(C)n1c3ccccc3c3c4c(c5c6ccccc6n2c5c31)C(=O)NC4=O (some centres undefined)
active: Potency [16] 3.32 µM | Potency [17] 0.935 µM | Potency [2] 5.26 µM | Potency [3] 4.18 µM | Potency [15] 11.8 µM | Potency [4] 13.2 µM | Potency [11] 2.64 µM | Potency [6] 3.72 µM | Potency [12] 5.26 µM

COc1c(C)c2c(c(O)c1CC=C(C)CCC(=O)OCCN1CCOCC1)C(=O)OC2
active: Potency [16] 5.9 µM | Potency [17] 3.72 µM | Potency [2] 5.26 µM | Potency [3] 8.33 µM | Potency [15] 4.18 µM | Potency [4] 8.33 µM | Potency [6] 4.18 µM | Potency [10] 3.32 µM

CC1(C)C(N(O)C(=O)Nc2ccc(Cl)cc2)N(c2ccc(Cl)cc2)C(=O)N1CC(=O)NN=CC=Cc1ccc([N+](=O)[O-])o1 (centres undefined)
active: Potency [16] 7.43 µM | Potency [17] 5.9 µM | Potency [2] 7.43 µM | Potency [3] 11.8 µM | Potency [15] 13.2 µM | Potency [4] 10.5 µM | Potency [5] 10.5 µM | Potency [13] 8.33 µM | Potency [11] 13.2 µM | Potency [6] 6.62 µM | Potency [12] 11.8 µM | Potency [8] 18.7 µM | Potency [9] 6.62 µM | Potency [10] 8.33 µM

OC[C@H]1O[C@@H](OCCc2ccc(O)cc2)[C@H](O)[C@@H](O)[C@H]1O
inactive: Potency [1] | Potency [6] | Potency [7] | Potency [8] | Potency [9] | outcome [18] | outcome [19] | Potency [20]
active: Potency [3] 29.6 µM | Potency [4] 20.9 µM | Potency [5] 5.9 µM | Potency [14] 0.662 µM

CC(C)(O)CC(=O)NCCn1ccc2ncnc(Nc3ccc(Oc4cccc(C(F)(F)F)c4)c(Cl)c3)c21
inactive: Potency [14]
active: Potency [16] 23.5 µM | Potency [17] 13.2 µM | Potency [2] 1.18 µM | Potency [3] 26.4 µM | Potency [15] 23.5 µM | Potency [4] 16.6 µM | Potency [6] 23.5 µM | Potency [10] 26.4 µM
